PubChem BioAssay AID652010 (The Scripps Research Institute Molecular Screening Center, 2013)
Out of some 370,000 compounds screened, about 4,100 (1.1%) were called active. For the sample, actives were picked, then their nearest neighbours and some compounds at random. Unmarked numbers belong to inactive results.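 How the source made its calls: active means inhibition above the mean over all tested compounds plus 3 SD (cut at about 3.6% in these data); inactive means the rest.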

Experiment: DAX1 (NR0B1) inhibitors on StAR promoter, primary screen, cell-based, luminescence, SF-1 (NR5A1), full-length DAX-1 (AID 652010);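 further: 0% = DAX-1 cells with DMSO and 100% = cells lacking DAX-1 with DMSO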
Details: HEK293T StAR-luciferase reporter, SF-1/DAX-1 repression relief; at 6.8 µM; stronger effect = higher value

Structure (SMILES) | inhibition
C#CCN1CC(C)/C(=N/O)CC1C (stereo unspecified) | 0.13%
CCOc1ccc(NS(=O)(=O)c2ccc(C(=O)NCC(c3ccccc3OC)N3CCCC3)cc2)cc1 (stereo unspecified) | 1.1%
Cc1sc2ncnc(N3CCC(C(=O)NNC(=O)c4ccc(F)cc4)CC3)c2c1C | -3.62%
C=CC1=CCN(S(=O)(=O)C(C)(C)C)[C@@H]1CCO | -0.3%
NC1=NN(c2cccc(C(=O)O)c2)C(=O)C1 | -0.57%
CCC(CC)c1nnc(NC(=O)C2=COCCO2)s1 | 1.13%
Clc1ccc(Nc2nc(-c3cccs3)cs2)nc1 | 5.93% (active)
COc1ccc(-c2cc(-c3nnc(SCC(=O)Nc4cccc5ccccc45)n3N)[nH]n2)cc1 | -0.22%
Cc1ccc(NC(=O)c2cnc(SCC(=O)NCC3CCCO3)n(C)c2=O)cc1 (stereo unspecified) | 3.81% (active)
Cc1ccc2nc(-c3cccnc3)c(NC3CCCC3)n2c1 | -0.53%
CC(CCN1CCC(C(O)(c2ccccc2)c2ccccc2)CC1)Oc1ccc(C(F)(F)F)cc1 (stereo unspecified) | -0.91%
O=C(c1ccccc1)c1ccc(-c2ccccc2C(=O)NC2CCCCN(Cc3ccc(Cl)cc3)C2=O)cc1 (stereo unspecified) | -0.77%
CCOC(=O)c1c(S(=O)(=O)NCC(=O)Nc2ccc(C)cc2)c(C)n(C)c1C | -0.57%
O=C(NCc1cccs1)C1CCCN(S(=O)(=O)c2ccc([N+](=O)[O-])cc2)C1 (stereo unspecified) | -0.52%
CCOC(=O)c1ccc(NC(=O)c2ccc(NC(=O)C3CCCO3)cc2)cc1 (stereo unspecified) | -1.16%
CN1C(=O)c2cc(NS(C)(=O)=O)ccc2OC[C@@H]2O[C@@H](CC(=O)NCc3ccc(-c4ccccc4)cc3)CC[C@H]21 | -0.35%
O=C1C(C=NCC2CCCO2)=C(O)c2ccccc21 (stereo unspecified) | 4.59% (active)
COC(=O)c1ccc2nc(-c3ccc(F)cc3)c(Cc3ccc(C)cc3)n2c1 | 0.98%
O=C(CNS(=O)(=O)c1ccccc1F)N1CCN(c2ccccn2)CC1 | -0.44%
O=C(c1cnn2ccccc12)N1CCc2ccccc21 | 6% (active)
O=C(NN=CC=Cc1ccccc1)C(O)C(O)C(=O)NN=CC=Cc1ccccc1 (stereo unspecified) | 0.1%
Cn1c(-c2ccccc2)c[n+]2c1CCCCC2 | 0.1%
Cc1nn(C(=O)c2ccoc2C)c(N)c1-c1ccccc1 | 3.82% (active)

Structure (SMILES) | inhibition
COc1ccc(C(=O)C2CCCN(C(=O)c3cc(C)on3)C2)cc1F (stereo unspecified) | -0.49%
O=C(c1cc(COc2ccc(F)cc2F)on1)N1CCOCC1 | 1.39%
O=C(NC1CCCCN(Cc2ccc(Cl)cc2)C1=O)c1ccc(Br)cc1 (stereo unspecified) | -1.64%
C#CCCN([C@H](C(=O)OC)C(C)C)S(=O)(=O)c1ccc(F)cc1Br | -0.77%
COc1ccc(-c2cc(-c3nnc(SCc4ccc([N+](=O)[O-])cc4)n3N)[nH]n2)cc1 | -1.87%
CS(=O)(=O)N(CC(=O)Nc1ccc(F)cc1)C1CCCCC1 | -0.02%
CCOC(=O)Cn1c2c(n(-c3ccc(F)cc3)c1=O)C=C(c1ccccc1)[C@@H](C)C(C(=O)N(C)C1CCCCC1)=C2 | -1.69%
Cc1csc(NC(=O)Nc2ccccc2[N+](=O)[O-])n1 | 4.06% (active)
N#Cc1ccc(OC[C@@H](O)CN2CCC(C(O)(c3ccccc3)c3ccccc3)CC2)c(F)c1 | -0.27%
COC(=O)c1ccc(NC(=S)NN2CCOCC2)cc1 | 1.02%
COc1ccc(NC2=CC(=S)NC(C)(C)C2)cc1 | -0.32%
C/C(=N\OC(=O)c1ccccc1)c1c(C)nc2cc(C)ccn12 | -0.48%
CSCCC(NC(=O)c1ccco1)C(=O)OCC(=O)Nc1ncc(Cl)c(C)c1Cl (stereo unspecified) | -0.11%
C=C(C)C#CC(Cc1ccccc1)NCC1CC1 (stereo unspecified) | -0.89%
CC(C(=O)N1CCc2ccccc21)N(C)CC(=O)Nc1ccc(F)cc1 (stereo unspecified) | -0.82%
Cc1sc2ncnc(N3CCC(C(=O)Nc4nc5ccc(Cl)cc5s4)CC3)c2c1C | 4.32% (active)
O=C(Nc1ccccc1)c1ccccc1Br | 4.1% (active)
O=C(NCCc1c[nH]c2ccccc12)c1cc2ccccc2oc1=O | 6.37% (active)
COc1cccc(C(=O)Nc2cc3c(cc2Br)OCCCO3)c1 | 2.47%
COc1ccc(S(=O)(=O)n2nc(C)c(S(=O)(=O)N3CCOCC3)c2C)cc1 | -0.25%
CC(C)c1ccc(Nc2nnc(SCC(=O)c3nnc(-c4ccccc4)o3)s2)cc1 | 5.21% (active)
CCSc1nnc(NC(=O)c2ccc(C)cc2)s1 | 5.52% (active)
COC(=O)[C@]12C[C@H](CC(=O)NCc3ccccc3)C(=O)N(CCc3ccc(OC)c(OC)c3)C1=C[C@H](C(C)(C)C)O[C@@H]2C | -0.61%

Structure (SMILES) | inhibition
O=C(CCS(=O)(=O)c1cccc2nsnc12)N1CCN(c2ccccc2F)CC1 | 0.3%
CCOc1ccccc1C(=O)N1CCC[C@@H]1C(=O)N1CCC[C@H]1C(=O)NCc1ccccc1 | 0.55%
Cc1nc2cc(NC(=O)Nc3cccc(F)c3)ccc2n1C | 5.18% (active)
O=C(c1cc(-c2cccs2)on1)N1CCCCC1 | 4.8% (active)
O=C(Nc1ccc(-n2ccnc2P(=O)(O)c2ccccc2)cc1)c1ccccc1Br | 0.24%
NS(=O)(=O)c1cc(C(=O)NCCOc2ccccc2)c(Cl)cc1Cl | 0.12%
Cc1cc(=O)[nH]c(SCC(=O)Nc2ccc(F)cc2F)n1 | 0.67%
O=C(N/N=C/C=C/c1ccco1)c1cccs1 | 0.78%
Cc1cccc(/C(N)=N/OC(=O)c2ccccc2Cl)c1 | 4.38% (active)
COc1ccc2nc(-c3ccccn3)ccc2c1 | 15.7% (active)
O=C(Nc1ccc(S(=O)(=O)N2CCCCC2)cc1)c1cnccn1 | 0.17%
O=C(c1cccc(C(F)(F)F)c1)N1CC[C@H]2[C@H](CCCN2Cc2cc(F)cc(F)c2)C1 | 0.13%
Cc1cccc(NC(=O)c2cc3c(C)nn(-c4ccccc4)c3s2)c1 | -0.95%
CCN(CC(=O)Nc1c(F)cccc1F)C(=O)c1cnc(C)cn1 | 4.81% (active)
CCC(c1ccc(NC(=O)OC(C)(C)C)cc1)c1cc(OC)cc(OC)c1 (stereo unspecified) | -0.05%
Cc1c(C(C)c2ccccc2O)[nH]c2ccccc12 (stereo unspecified) | -1.62%
Cc1ccc(C(=O)N(Cc2ccccn2)CC2CCCO2)cc1 (stereo unspecified) | 0.03%
CC(=O)O[C@@]1(C(C)=O)CCC2[C@H]3C=C(C)C4=CC(=O)CC[C@@]4(C)C3CC[C@]21C (stereo partly specified) | -0.75%
Cc1nc2ccc(C(=O)N3CCN(C(=O)C(C)(C)C)CC3)cc2n1C1CCCC1 | 1.16%
CC1CC(C)CN(CCC(=O)Nc2ccc3c(c2)CCC3)C1 (stereo unspecified) | -0.49%
COc1ccc(-n2c(SCC(=O)Nc3ccc4c(c3)OCCO4)nnc2-c2ccc(Cl)cc2)cc1 | 0.07%
O=C(CN1CCCc2ccccc21)NCc1ccc(F)cc1 | -0.22%
CCC(NC(=O)C1C2C=CC3(CN(Cc4ccccc4)C(=O)C13)O2)c1ccccc1 (stereo unspecified) | -0.13%

Structure (SMILES) | inhibition
Cc1nnc(SC(C)C(=O)Nc2ccc(S(=O)(=O)NC3CCCCC3)cc2)s1 (stereo unspecified) | 0.57%
O=C(Nc1ccccc1)c1ccc2c(c1)OCCCO2 | 14.7% (active)
Cc1ccc(C(=O)Nc2nnc(C3=COCCO3)o2)cc1C | 1.49%
Cc1ccccc1NC(=O)C1CCN(c2ncccn2)CC1 | -0.57%
O=C(CSc1nnc(CNC(=O)c2ccc(F)cc2)o1)Nc1ccc2c(c1)OCO2 | -1.07%
CCC(C)[C@@H](C(=O)OC)N(CCc1cn(Cc2ccccc2)nn1)S(=O)(=O)c1ccccc1Br (stereo partly specified) | -0.61%
Cc1ccc(-n2c(COc3ccccc3)nnc2SCC(=O)Nc2ccc3c(c2)OCCO3)cc1 | -2.9%
CCOc1ccc(N(CC(=O)Nc2c(C)n(C)n(-c3ccccc3)c2=O)S(=O)(=O)c2ccc(Cl)s2)cc1 | -1.26%
O=C(Nc1ccc(NC(=O)c2cccs2)cn1)c1ccco1 | 5.96% (active)
Cc1cc(NS(=O)(=O)c2ccc(NC(=O)CSc3nnc(-c4ccc(C(C)(C)C)cc4)n3Cc3ccco3)cc2)nc(C)n1 | 0.36%
CC(OC(=O)CCCOc1ccccc1)C(=O)Nc1ccc(Cl)cn1 (stereo unspecified) | 3.13%
CN1CCN(S(=O)(=O)c2ccc(NC(=O)C3CCCO3)cc2)CC1 (stereo unspecified) | -0.58%
Nn1c(SCC(=O)Nc2ccc(S(N)(=O)=O)cc2)nnc1-c1n[nH]c2c1CCC2 | 0.11%
COc1ccc([C@H]2OC(=O)C[C@H]2C(=O)N2CCN(c3ccccc3F)CC2)cc1OC | 0.35%
O=C(NCCCCCCCCCNC(=O)C(F)(F)F)C(F)(F)F | 0.58%
CCCCSc1nnc(-c2ccc(NC(=O)CC)cc2)n1C | -0.29%
CC(C)CNc1cccc2c1S(=O)(=O)N(Cc1cn(Cc3ccc(Cl)cc3)nn1)Cc1ccccc1O2 | -0.85%
COc1ccc(C2CC(c3cccs3)=Nc3ccccc3S2)cc1OC (stereo unspecified) | 1.16%
Cc1sc2ncnc(N3CCC(C(=O)Nc4ccc(F)cc4Cl)CC3)c2c1C | 1.94%
O=C(Nc1ncccc1O)c1ccc(S(=O)(=O)N2CCCC2)cc1 | 10.9% (active)
O=C1N(c2ccccc2)C(=Nc2ccccc2)SC12CC2 | -0.44%
CC(=O)c1ccc(NC(=O)c2cc(-c3cccs3)on2)cc1 | 0.84%
